Measurements as given in the supplement of paper PMC11732987, “Enantioselective OTUD7B fragment discovery through chemoproteomics screening and high-throughput optimisation” (Communications Chemistry, 2025).

Key:
Assay in all cases: log2 ratio of Biotin-Ahx-Ub-VS probe labelling (fragment/DMSO); higher = less target engagement (more negative = stronger competition), active = hit call of the paper (q ≤ 0.05, log2 ratio ≤ -1)
Conditions in all cases: compound concentration: 200 uM; treatment time: 3 h
USP34 = USP34 (UniProt Q70CQ2)
Method in brief: (§1)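 Labelled DUBs from HEK293T lysate were NeutrAvidin-enriched, digested with LysC and trypsin, and run by diaPASEF LC-MS/MS. Before that, each 495 µg sample in Tris/CHAPS/IGEPAL buffer with protease inhibitors was treated in triplicate with fragment at 200 µM or vehicle for 3 h, then with Biotin-Ahx-Ub-VS at 0.5 µM final for 1 h. Values are average log2 ratios of fragment over vehicle by unpaired t-test, based on global-median-normalised Spectronaut label-free quantities from proteins with ≥2 unique peptides.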

USP36 = target: T1, USP36 (UniProt Q9P275)
T1 sequence (whole entry): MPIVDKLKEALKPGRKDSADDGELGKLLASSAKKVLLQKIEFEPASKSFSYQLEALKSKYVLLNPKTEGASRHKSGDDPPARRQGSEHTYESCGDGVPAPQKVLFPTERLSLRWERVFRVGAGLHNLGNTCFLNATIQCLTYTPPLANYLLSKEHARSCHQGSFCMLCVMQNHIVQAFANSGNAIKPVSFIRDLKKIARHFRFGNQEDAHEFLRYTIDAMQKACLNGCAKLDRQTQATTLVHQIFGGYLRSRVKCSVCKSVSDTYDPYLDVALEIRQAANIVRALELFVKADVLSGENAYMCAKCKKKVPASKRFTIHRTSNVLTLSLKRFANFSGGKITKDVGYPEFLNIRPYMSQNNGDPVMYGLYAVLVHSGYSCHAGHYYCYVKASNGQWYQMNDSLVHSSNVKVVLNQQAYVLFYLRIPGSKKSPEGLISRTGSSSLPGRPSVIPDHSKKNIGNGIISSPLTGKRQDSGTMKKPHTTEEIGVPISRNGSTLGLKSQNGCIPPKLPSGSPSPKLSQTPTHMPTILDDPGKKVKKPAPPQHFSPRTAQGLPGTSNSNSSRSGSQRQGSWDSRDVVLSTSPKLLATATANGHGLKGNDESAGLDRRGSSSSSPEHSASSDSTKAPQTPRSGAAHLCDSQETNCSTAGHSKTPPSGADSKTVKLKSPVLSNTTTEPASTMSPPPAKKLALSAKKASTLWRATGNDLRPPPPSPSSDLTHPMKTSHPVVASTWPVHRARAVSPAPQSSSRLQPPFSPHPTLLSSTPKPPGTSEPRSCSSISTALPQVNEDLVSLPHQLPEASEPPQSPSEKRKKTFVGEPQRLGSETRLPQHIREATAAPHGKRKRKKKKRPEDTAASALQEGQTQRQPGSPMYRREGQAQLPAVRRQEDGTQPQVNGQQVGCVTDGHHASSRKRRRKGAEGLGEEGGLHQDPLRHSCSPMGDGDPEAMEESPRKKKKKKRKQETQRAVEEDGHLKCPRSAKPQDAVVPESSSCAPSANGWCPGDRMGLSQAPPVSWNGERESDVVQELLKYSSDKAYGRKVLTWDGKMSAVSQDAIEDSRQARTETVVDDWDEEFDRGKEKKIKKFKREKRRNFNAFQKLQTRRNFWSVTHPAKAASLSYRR
Method in brief: as §1

USP38 = target: T2, USP38 (UniProt Q8NB14)
T2 sequence (whole entry): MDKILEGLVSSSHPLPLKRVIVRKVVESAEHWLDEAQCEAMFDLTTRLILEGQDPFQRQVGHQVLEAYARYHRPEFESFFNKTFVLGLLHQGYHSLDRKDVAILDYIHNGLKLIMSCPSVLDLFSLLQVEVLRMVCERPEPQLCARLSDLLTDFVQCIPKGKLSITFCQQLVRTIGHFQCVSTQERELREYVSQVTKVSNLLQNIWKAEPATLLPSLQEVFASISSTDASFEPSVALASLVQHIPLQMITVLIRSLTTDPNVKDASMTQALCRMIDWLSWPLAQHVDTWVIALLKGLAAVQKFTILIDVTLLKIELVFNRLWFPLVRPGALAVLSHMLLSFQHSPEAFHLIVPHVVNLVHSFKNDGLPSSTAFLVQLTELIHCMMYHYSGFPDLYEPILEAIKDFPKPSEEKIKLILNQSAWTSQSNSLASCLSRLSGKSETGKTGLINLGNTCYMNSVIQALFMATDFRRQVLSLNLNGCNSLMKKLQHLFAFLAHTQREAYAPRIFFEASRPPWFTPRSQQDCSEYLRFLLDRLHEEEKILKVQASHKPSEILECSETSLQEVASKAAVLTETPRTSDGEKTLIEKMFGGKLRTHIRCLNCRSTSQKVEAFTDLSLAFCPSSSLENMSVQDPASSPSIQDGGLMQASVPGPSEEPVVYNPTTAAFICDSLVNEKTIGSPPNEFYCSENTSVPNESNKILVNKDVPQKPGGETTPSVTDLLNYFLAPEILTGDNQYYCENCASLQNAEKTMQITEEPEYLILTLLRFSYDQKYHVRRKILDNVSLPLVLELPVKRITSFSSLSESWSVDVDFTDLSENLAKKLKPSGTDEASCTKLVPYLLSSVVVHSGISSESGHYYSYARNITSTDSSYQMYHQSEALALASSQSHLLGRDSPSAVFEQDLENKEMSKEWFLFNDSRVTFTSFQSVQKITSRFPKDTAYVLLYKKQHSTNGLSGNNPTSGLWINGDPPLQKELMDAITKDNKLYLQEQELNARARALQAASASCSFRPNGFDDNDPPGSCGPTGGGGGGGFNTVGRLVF
Method in brief: as §1

USP39 = target: T3, USP39 (UniProt Q53GS9)
T3 sequence (whole entry): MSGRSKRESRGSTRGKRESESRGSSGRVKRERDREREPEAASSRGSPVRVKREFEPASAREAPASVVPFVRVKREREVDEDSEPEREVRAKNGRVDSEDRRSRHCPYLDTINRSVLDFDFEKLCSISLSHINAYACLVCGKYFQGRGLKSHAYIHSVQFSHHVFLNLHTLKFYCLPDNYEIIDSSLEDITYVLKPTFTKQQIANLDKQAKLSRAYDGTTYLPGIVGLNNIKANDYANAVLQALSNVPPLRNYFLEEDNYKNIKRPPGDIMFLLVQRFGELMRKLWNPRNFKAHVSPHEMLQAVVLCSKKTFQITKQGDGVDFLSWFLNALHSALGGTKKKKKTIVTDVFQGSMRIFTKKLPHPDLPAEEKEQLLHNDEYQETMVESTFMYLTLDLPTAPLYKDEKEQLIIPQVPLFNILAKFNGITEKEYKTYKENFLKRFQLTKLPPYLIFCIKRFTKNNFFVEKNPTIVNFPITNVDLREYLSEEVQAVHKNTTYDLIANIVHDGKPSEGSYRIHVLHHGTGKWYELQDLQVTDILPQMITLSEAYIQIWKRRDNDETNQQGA
Method in brief: as §1

USP4 = target: T4, USP4 (UniProt Q13107)
T4 sequence (whole entry): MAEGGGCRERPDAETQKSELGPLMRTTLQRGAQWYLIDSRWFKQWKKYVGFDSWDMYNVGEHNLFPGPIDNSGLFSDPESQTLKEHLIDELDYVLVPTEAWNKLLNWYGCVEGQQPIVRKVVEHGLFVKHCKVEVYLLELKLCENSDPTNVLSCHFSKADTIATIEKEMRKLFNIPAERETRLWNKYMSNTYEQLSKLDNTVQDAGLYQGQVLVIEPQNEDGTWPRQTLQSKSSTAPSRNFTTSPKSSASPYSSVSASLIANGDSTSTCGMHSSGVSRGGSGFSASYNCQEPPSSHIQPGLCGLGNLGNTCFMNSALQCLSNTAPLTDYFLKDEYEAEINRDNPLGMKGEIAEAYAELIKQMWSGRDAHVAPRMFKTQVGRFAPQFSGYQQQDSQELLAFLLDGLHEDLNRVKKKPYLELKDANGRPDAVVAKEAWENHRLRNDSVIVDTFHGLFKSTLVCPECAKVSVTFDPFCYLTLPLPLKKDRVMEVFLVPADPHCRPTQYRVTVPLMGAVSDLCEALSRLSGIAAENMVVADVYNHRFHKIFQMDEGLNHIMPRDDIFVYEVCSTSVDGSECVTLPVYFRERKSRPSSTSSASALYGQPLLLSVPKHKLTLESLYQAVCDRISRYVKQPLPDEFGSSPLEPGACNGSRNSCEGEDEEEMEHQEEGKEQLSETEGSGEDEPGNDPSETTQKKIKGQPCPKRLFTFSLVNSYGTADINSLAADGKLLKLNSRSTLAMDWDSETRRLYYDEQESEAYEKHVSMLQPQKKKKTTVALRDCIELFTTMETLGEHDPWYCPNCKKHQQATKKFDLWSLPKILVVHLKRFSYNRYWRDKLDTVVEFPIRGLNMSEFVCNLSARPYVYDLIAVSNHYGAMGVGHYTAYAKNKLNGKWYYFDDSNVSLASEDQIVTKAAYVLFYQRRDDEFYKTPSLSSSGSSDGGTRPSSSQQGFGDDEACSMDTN
Method in brief: as §1

Measured: log2 ratio of Biotin-Ahx-Ub-VS probe labelling

Chain of USP34 (Q70CQ2 whole entry, the tested form may be a part): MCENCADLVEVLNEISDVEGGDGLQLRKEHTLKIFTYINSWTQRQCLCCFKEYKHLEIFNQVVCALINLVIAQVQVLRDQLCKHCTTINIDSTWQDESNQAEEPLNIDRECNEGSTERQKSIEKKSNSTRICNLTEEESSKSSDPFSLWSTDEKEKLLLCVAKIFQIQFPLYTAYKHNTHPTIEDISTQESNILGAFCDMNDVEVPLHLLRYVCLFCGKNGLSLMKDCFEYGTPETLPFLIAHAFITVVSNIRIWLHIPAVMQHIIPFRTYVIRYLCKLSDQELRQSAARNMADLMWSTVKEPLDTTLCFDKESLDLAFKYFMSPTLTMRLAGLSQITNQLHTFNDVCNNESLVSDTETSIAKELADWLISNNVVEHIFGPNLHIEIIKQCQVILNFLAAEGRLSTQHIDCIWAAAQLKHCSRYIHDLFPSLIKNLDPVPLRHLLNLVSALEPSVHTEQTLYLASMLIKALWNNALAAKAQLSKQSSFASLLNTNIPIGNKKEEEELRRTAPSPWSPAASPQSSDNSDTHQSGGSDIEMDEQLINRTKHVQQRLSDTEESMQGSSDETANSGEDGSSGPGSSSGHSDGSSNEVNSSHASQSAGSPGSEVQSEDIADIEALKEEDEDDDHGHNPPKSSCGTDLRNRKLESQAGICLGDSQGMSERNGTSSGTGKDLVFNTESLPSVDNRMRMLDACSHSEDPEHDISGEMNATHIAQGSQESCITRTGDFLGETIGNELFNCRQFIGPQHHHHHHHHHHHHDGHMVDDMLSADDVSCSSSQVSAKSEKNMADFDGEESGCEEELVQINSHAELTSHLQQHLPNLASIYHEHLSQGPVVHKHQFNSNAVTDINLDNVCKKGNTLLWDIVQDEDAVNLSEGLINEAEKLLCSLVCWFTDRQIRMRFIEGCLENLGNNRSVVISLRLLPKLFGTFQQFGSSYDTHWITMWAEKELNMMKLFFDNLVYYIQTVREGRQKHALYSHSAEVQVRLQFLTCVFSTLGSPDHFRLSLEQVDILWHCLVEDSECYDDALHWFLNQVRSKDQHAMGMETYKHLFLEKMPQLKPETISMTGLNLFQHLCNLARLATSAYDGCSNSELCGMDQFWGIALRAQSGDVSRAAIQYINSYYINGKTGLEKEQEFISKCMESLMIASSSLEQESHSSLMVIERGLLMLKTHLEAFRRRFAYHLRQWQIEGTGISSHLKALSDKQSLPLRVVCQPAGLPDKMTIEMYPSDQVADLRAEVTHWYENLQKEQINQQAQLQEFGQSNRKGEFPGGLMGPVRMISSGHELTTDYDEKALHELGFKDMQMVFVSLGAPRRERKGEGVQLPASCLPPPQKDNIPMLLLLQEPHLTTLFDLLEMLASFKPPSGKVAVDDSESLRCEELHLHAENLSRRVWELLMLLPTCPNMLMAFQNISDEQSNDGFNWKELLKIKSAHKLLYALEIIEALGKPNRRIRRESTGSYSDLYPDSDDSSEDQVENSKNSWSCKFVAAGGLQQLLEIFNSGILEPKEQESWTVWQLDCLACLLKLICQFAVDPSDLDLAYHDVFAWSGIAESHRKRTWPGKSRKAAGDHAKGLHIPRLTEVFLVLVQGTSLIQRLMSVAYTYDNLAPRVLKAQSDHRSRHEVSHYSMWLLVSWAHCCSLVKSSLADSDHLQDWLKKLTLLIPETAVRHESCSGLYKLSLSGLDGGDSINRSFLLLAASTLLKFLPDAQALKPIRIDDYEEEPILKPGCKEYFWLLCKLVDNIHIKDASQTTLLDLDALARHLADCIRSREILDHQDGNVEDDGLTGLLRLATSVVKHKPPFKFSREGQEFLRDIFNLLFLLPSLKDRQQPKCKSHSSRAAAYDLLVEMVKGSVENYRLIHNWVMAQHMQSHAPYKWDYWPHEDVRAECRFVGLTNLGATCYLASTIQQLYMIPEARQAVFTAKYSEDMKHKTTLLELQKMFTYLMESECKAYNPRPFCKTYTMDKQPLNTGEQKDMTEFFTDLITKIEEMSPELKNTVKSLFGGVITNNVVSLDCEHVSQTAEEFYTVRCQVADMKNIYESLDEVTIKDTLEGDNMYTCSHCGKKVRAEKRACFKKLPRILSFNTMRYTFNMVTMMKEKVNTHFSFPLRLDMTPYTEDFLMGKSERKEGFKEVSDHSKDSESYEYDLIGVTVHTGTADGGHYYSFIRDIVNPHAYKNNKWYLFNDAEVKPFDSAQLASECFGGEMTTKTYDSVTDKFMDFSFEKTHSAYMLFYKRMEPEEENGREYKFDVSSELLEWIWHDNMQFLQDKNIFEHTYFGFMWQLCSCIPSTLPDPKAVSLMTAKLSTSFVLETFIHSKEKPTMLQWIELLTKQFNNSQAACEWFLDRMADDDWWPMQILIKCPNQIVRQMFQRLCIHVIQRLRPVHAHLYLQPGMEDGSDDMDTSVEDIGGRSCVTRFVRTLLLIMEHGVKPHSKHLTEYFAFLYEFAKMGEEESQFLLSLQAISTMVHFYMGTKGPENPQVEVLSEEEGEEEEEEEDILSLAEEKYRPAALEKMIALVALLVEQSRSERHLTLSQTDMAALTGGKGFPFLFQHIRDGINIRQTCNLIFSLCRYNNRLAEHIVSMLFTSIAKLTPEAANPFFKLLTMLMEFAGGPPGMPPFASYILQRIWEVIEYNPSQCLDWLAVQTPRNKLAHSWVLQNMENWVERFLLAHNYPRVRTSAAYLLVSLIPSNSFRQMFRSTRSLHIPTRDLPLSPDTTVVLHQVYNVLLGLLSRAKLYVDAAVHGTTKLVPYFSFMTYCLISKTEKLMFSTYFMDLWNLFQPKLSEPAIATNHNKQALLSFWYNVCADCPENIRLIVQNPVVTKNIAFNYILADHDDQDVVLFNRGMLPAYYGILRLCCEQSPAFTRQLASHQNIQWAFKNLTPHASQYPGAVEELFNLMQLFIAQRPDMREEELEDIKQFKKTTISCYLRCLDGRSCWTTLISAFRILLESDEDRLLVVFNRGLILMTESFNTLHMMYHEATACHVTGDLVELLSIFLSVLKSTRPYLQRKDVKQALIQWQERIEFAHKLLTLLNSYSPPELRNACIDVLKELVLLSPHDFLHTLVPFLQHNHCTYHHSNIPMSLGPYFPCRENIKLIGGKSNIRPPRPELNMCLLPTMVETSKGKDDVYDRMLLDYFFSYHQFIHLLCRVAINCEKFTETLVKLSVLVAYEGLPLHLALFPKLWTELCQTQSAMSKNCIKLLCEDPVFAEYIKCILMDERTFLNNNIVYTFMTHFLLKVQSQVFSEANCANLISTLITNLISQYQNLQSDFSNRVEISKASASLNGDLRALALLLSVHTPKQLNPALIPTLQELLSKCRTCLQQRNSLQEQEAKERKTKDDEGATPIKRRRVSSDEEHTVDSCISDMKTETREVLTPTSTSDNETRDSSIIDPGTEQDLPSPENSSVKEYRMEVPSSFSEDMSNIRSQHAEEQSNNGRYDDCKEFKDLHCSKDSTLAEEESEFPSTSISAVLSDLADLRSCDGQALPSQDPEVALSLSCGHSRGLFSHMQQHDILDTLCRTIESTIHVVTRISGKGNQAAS

O=C(CCl)N1CCC(OCc2ccccc2F)CC1
inactive: USP34 -0.138 | USP36 0.169 | USP38 0.211 | USP39 0.264 | USP4 -0.121
